From PubChem BioAssay
Sampled rows, rich in hits. Any-hit rate of the full collection: about 6.8%.
PTAP TSG101 blk: qHTS Assay for Iinhibitors of HIV-1 Budding by Blocking the Interaction of PTAP/TSG101; Potency, µM (top dose mostly 115 µM), without a hit: at the highest dose activity change, negative = inhibition, hits mostly inhibitors; Fluorescence polarization, FITC-PTAP peptide / Tsg101 binding; AID 493005, 2010; 340,000 tested, under 10 active; Tumor susceptibility gene 101 protein (Homo sapiens), Q99816; active = well fitted inhibition curve with a large enough effect in the main read-out, with a control signal flat, not every such curve was filed as active; inconclusive = small, poorly fitted or top-dose-only effect, or effect the other way, or a change in a side signal; inactive = no such curve, though single readings can be large or run the other way; note: % of control where 0% means no effect
Target sequence (Q99816 whole entry, looked up): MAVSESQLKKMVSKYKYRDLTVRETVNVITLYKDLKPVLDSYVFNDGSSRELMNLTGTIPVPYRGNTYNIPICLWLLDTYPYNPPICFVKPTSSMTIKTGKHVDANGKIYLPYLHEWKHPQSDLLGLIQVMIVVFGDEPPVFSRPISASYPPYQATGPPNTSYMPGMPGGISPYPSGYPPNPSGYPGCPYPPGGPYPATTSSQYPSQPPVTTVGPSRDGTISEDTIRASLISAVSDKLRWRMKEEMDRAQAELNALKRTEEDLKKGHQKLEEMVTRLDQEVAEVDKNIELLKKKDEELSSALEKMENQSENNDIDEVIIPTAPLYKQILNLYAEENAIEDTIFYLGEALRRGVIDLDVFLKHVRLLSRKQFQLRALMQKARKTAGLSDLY
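Steps: Tsg101 binding domain dispensed (10 uM final), compounds pinned in DMSO, FITC-labeled PTAP-motif peptide added (50 nM final); after 20 min binding at room temperature, polarization measured.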
KB-V1 MDR tox: qHTS assay for MDR1-selective chemotherapeutics: Primary screen using the drug-selected MDR subline cells KB-V1; KB-V1 MDR cells viability, CellTiter-Glo, 72 h; Potency, µM (doses to about 46.1 µM), actives largely listed as cytotoxic; 3.4% of 400,000 active; note: % is set by controls: 0 for no effect and ±100 for the full control effect; nearly all actives have a fitted effect of over 60% in size
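Luminescent ATP read-out (CellTiter-Glo, 10 min) measures survival of drug-selected KB-V1 MDR cells after 72 h, 37 degrees C compound exposure. Medium: phenol-red-free DMEM, 10% FBS. Values from fitted concentration-response curves.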
PINK1 modulator: A Quantitative High throughput Screen to Identify Chemical Modulators of PINK1 Expression; PINK1 immunofluorescence, high-content cytometry, 24 h; 0.2% of 410,000 active; AID 624263, 2012; Potency, µM (top dose mostly 76.6 µM), inactives show top-dose activation (PINK1 increase), hits mostly activators; active = well fitted activation curve with a large enough effect; inconclusive = small, poorly fitted or top-dose-only effect; cell line not stated here; note: % of control where 0% means no effect; nearly all actives have a fitted effect of over 65% in size
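Fluorescence from anti-PINK1 antibody, together with nuclear and cell stains, was scanned on a laser-scanning cytometer. Before staining, stable-line cells were incubated 24 hours with compounds at 5 concentrations; primary antibody 12 h at 10 degrees C.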
SW480 rerep: A quantitative high throughput screen for small molecules that induce DNA re-replication in SW480 colon adenocarcinoma cells. Potency, µM (titrated, usually from 46.1 µM), without a hit: at the highest dose re-replication activation, most hits filed as activators. 1.8% of 340,000 active. SW480 DNA re-replication, Hoechst DNA content imaging, 48 h; note: % of control where 0% means no effect; nearly all actives have a fitted effect of over 55% in size
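Image-based DNA-content assay: after two days of treatment, nuclei were labelled with the DNA dye Hoechst and imaged, and hits were compounds raising the count of nuclei showing high fluorescence intensity.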
KB-3-1 tox: qHTS assay for MDR1-selective chemotherapeutics: Primary screen using the parental adenocarcinoma cell KB-3-1 | Potency, µM (highest dose often 46.1 µM), actives largely listed as cytotoxic | KB-3-1 viability, CellTiter-Glo ATP luminescence, 72 h | AID 1347075, 2019 | 1.4% of 400,000 active; note: % is set by controls: 0 for no effect and ±100 for the full control effect; nearly all actives have a fitted effect of over 60% in size
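KB-3-1 cells, DMEM (no phenol red) + 10% FBS; compound by pin transfer, 72 h, 37 °C. Readout: CellTiter-Glo luminescence after 10 min. Data normalized, curve-fitted.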
MCF10A rerep: A quantitative high throughput screen for small molecules that induce DNA re-replication in MCF 10a normal breast cells; MCF 10A DNA re-replication, Hoechst nuclear intensity, 48 h; Potency, µM (top dose mostly 46.1 µM), for inactives: at the highest dose activity, positive = re-replication, hits mostly activators; 2.9% of 350,000 active; AID 624296, 2012; note: % of control where 0% means no effect; nearly all actives have a fitted effect of over 50% in size
* hit, by the source's call; i = inactive; ? = inconclusive; · = no result shown; [ ] = another dose, or the depositor's remark. Unless noted, calls come from the whole dose curve; as a rule, active = well fitted curve in the direction sought with a large enough effect; inconclusive = small, poorly fitted or top-dose-only effect, or another doubt; inactive = no such curve, though single readings can be large; an effect the other way counts as inactive or inconclusive. Potency is the fitted concentration of half-maximal effect.

SMILES | PTAP TSG101 blk | KB-V1 MDR tox | PINK1 modulator | SW480 rerep | KB-3-1 tox | MCF10A rerep
CNc1nc(SCc2ccc(C)cc2)nc2c1CCCC2 | -1% | i | ? | -1% | i | 15µM*
O=C(c1cccc(S(=O)(=O)N2CCc3ccccc3C2)c1)N1CCN(c2ccc(O)cc2)CC1 | 0% | 13µM* | -2% | ? | ? | ?
CC(=O)N1c2ccc(S(=O)(=O)NCC3CCC(C(=O)Nc4cccc(C)c4C)CC3)cc2CC1C (stereo unspecified) | · | · | 0% | · | · | ·
Cc1cccc(N(Cc2ccccc2)C(=O)CSC(C)C(=O)Nc2cc(C)on2)c1 (stereo unspecified) | -2% | 15µM* | -1% | 13% | ? | ?
O=C(CN(Cc1ccccc1)C(=O)CSc1nnc(COc2ccccc2)o1)NC1CCCC1 | -2% | i | 0% | 0% | i | 9%
CCOc1ccc(C(CCc2ccccc2)NC(=O)c2ccccc2OC)cc1OCC (stereo unspecified) | -9% | ? | 6%[38.3 µM] | ? | i | 21µM*
O=c1oc(/C=C/c2ccc([N+](=O)[O-])s2)nc2ccccc12 | -8% | i | 40µM* | 6% | i | ?
Nc1cc(N)cc(Cc2ccccc2)c1 | · | i | 2% | · | i | ·
O=C(N/N=C/c1ccc([N+](=O)[O-])s1)c1cccc(Br)c1 | 2% | ? | -2% | 10µM* | i | ?
CCOC(=O)C1=C(Cc2ccc(OC)cc2)C(=O)c2ccccc2C1=O | -5% | i | 21%[38.3 µM] | 6.5µM* | i | 9%
CN1C(=O)Nc2cccc3cccc1c23 | -2% | 0.46µM* | -1% | -10% | 1µM* | 8%
COc1cc(OC)c(NC(=O)C(C)n2c(=O)cc(-c3ccccc3)c3c(C)nn(C)c32)cc1Cl (stereo unspecified) | · | i | 4% | · | i | ·
CCc1ccc(CNC(=O)C2CCN(c3nnc(-n4c(C)ccc4C)s3)CC2)cc1 | · | · | 0% | · | · | ·
CC(C)c1ccc2oc(-c3cc(N)ccc3O)nc2c1 | -7% | 18µM* | 15% | 6% | i | 29%
CCCCc1cc2c(c(NC(=O)CC)n1)c(=O)oc1ccccc12 | 1% | 16µM* | 9% | -5% | i | 5%
CC1CN(c2ncc(/C=N/NC(=O)c3ccccc3O)s2)CC(C)O1 (stereo unspecified) | -4% | ? | 0% | 4% | ? | -2%
CN(C)CCCN(C(=O)c1ccc([N+](=O)[O-])o1)c1nc2cc3c(cc2s1)OCO3 | -5% | i | 2% | 12µM* | i | 4%
COc1ccc(NC(=O)C2CCN(S(=O)(=O)c3cc(-c4noc(C)n4)ccc3C)CC2)cc1 | · | i | 0% | · | i | ·
CCOc1ccc(S(=O)(=O)NCc2ccncc2)cc1NC(=O)c1ccccc1F | 1% | ? | 12% | 3% | ? | ?
Cc1nn(CCC(=O)NCc2cccc(Br)c2)c(=O)c2nn(-c3ccccc3)c(C)c12 | · | i | -1% | · | i | ·
COc1cc(CN(C(=O)c2ccc(Cl)cc2)C2CCS(=O)(=O)C2)cc(OC)c1OC (stereo unspecified) | · | i | -1% | · | i | ·
O=C(NCc1nc2ccccc2[nH]1)c1cccc(Cl)c1 | · | i | -2% | · | i | ·
CCn1c(-c2ccccc2F)nc2cc(NC(C)=O)cc(C(=O)NC(c3ccccn3)C(F)(F)F)c21 (stereo unspecified) | · | · | 1% | · | · | ·
CC(OC(=O)CCOc1ccccc1)C(=O)Nc1ccc(Cl)cn1 (stereo unspecified) | -2% | i | -1% | ? | i | 16µM*
CCCNC(=O)C1CC(=O)N(c2ccc(OCc3ccc(Cl)cc3)cc2)C1 (stereo unspecified) | -1% | ? | 3% | 1% | i | 4%
SMILES | PTAP TSG101 blk | KB-V1 MDR tox | PINK1 modulator | SW480 rerep | KB-3-1 tox | MCF10A rerep
CCCN1C(=O)/C(=C2\SC(N3CCCCC3)=NC2=O)c2ccccc21 | -4% | ? | -3% | 2% | i | 21%
CCOc1ccc2c(c1)NC(c1cccs1)=NC(c1ccc(F)cc1)=N2 | · | i | 0% | · | i | ·
CS(=O)c1ccccc1-c1nc(-c2cc(C(F)(F)F)cc(C(F)(F)F)c2)no1 (stereo unspecified) | 0% | ? | -6% | -5% | ? | -3%
CN(CC(=O)Nc1sc2c(c1C#N)CCCCC2)Cc1nc2ccccc2c(=O)[nH]1 | -1% | 16µM* | 4% | -6% | i | ?
Cc1ccc(CN2CCCn3nc(C(=O)NCCC(C)C)cc3C2=O)cc1 | · | i | 2% | · | i | ·
Cc1ccc(C)c(NC(=O)CSc2nc3nc(-c4cccs4)cc(C(F)(F)F)c3c(=O)[nH]2)c1 | 5% | i | ? | -3% | i | 21µM*
Cc1cc(C)n(-c2nc(C)nc(NCc3ccccc3)n2)n1 | 1% | ? | 1% | 2% | ? | 1%
Cn1c(=O)c2cc(NC(=O)NCc3ccc(F)cc3)ccc2n1C/C=C/c1ccccc1 | · | i | 13% | · | ? | ·
c1ccc(CNc2ncnc3c2ncn3C2CCCCO2)cc1 (stereo unspecified) | -4% | i | 2%[38.3 µM] | 29% | i | 16µM*
C=CCc1c(C)nc(SC)nc1Nc1ccc(C(=O)O)cc1 | -3% | 21µM* | -1%[38.3 µM] | -17% | ? | ?
COc1cccc(CN2CCCC(c3nc(-c4ccncc4)ncc3-c3ccccc3)C2)c1O (stereo unspecified) | · | · | 4% | · | · | ·
CCCCSc1ncc(C(=O)OCC)c(N)n1 | 0% | i | 2% | -10% | i | -22%
COc1ccccc1C1=NC(c2ccc(F)cc2)N=C1C (stereo unspecified) | 2% | ? | 1% | 4% | 18µM* | 8%
CCOC(=O)CNC(=O)C1CCCCC1 | · | ? | -1% | · | i | ·
CCN(CC)CCNc1ncnc2c1sc1nc(N3CCCC3)c3c(c12)CC(C)(C)OC3 | -1% | i | -3% | 14% | i | 21µM*
Cc1[nH]c2ccccc2c1/C=C(\C#N)C(=O)NCc1ccccc1 | 0% | i | 16% | 3% | i | 8%
